Screening data as filed in PubChem.
Measles CPE – protection of cells from measles virus | Measles virus-infected cells, CPE protection, absorbance | protection (pct of control), % at 4 µM | 140,000 compounds, 1.5% hits | AID 841; in the data active = protection mostly above about 24%, no sharp cut-off; inactive = mostly below about 26%
CYP2C9 inh – inhibitors of human CYP2C9; CYP2C9 Supersomes, luciferin-H conversion, luminescence; 96,000 compounds, 20% hits; inhibition, % at 5 µM; AID 777;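 active = blocking of liver enzyme CYP2C9 beyond about 50% at 5 µM, limit read from the data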
Target sequence (P11712 whole entry, looked up): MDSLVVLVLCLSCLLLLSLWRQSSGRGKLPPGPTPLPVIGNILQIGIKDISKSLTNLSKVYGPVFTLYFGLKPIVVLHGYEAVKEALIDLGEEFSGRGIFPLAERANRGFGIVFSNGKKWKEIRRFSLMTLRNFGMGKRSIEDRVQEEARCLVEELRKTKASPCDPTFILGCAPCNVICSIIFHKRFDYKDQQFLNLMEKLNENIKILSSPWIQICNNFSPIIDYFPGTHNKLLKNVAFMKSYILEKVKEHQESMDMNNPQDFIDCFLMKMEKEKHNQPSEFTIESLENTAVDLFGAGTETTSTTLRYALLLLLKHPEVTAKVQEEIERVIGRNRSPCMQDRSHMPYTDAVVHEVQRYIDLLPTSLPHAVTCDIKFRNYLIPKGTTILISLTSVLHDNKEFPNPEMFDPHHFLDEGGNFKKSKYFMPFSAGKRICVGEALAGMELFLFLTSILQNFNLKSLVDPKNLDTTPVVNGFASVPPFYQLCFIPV
CYP2C19 inhib – inhibitors of human CYP2C19; P33261; CYP2C19 Supersomes, luciferin-H EGE luminescence, 30 min; AID 778; 96,000 compounds, 21% hits; inhibition, % at 5 µM;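 active = CYP2C19 inhibition above a set limit at 5 µM in the primary screen, cut at about 50% in these data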
CYP2C19 act – increases human CYP2C19 enzyme activity. activation factor at 5 µM. recombinant CYP2C19, luciferin-H EGE luminescence; hits give high values; 0 = fully inhibited enzyme, 1 = untreated enzyme. 96,000 tested, under 10 active. P33261;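 active = activation factor of at least 2 at 5 µM in the primary screen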
CYP2C9 activ – activators of human CYP2C9. P11712. recombinant CYP2C9, luciferin-H conversion, luminescence; hits give high values; factor 1 = untreated enzyme, 0 = blocked. activation factor at 5 µM. 96,000 compounds, 1.4% hits. AID 1024;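 active = activation factor of 2 or more for CYP2C9 at a 5 µM dose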
Of the large screens only hits and unclear results are named; the others gave an inactive call. In the library only some 22% were active in any assay of this set; here they are far more common.

O=C(NCCc1nc2ccccc2[nH]1)c1ccco1	CYP2C19 inhib 55
Cc1ccc(-c2nc3cccnc3s2)cc1NS(=O)(=O)c1ccc2c(c1)OCCO2	CYP2C9 inh 74
CCCCn1c(NCCC)nc2c1c(=O)[nH]c(=O)n2C	none
O=C(Nc1ccccc1)N(O)c1ccc(Cl)cc1	CYP2C9 inh 61, CYP2C19 inhib 80
Cc1cccc(OCCCC(=O)Nc2nccs2)c1	CYP2C19 inhib 76 (no result: Measles CPE)
CCOC(=O)c1ccc(NC(=O)c2ccccc2)cc1	none
Cn1c(CNc2ccccn2)c(C#N)c2ccccc21	CYP2C19 inhib 75
CCOC(=O)c1c(C)c(C(=O)NCc2ccc3c(c2)OCO3)c(C)n1CC	none (no result: CYP2C9 inh, CYP2C19 inhib, CYP2C19 act, CYP2C9 activ)
CN(C)/C=N/c1cc(=O)[nH]c(=O)n1C	none (no result: CYP2C9 inh, CYP2C19 inhib, CYP2C19 act, CYP2C9 activ)
CC(C)[C@H](NC(=O)OC(C)(C)C)c1nnc(SCC(=O)Nc2ccc(Br)cc2)o1	CYP2C9 inh 70 (no result: Measles CPE)
O=C(O)C1(NS(=O)(=O)c2ccc(Cl)cc2)CCCCC1	none
O/N=C1\CCCc2oc3c(c21)CCCC3	none
Nc1nonc1C(=O)NCCNS(=O)(=O)c1ccc(F)cc1	none (no result: CYP2C9 inh, CYP2C19 inhib, CYP2C19 act, CYP2C9 activ)
COc1ccc(S(=O)(=O)N2CCC(C(=O)NCC(c3cccs3)N(C)C)CC2)cc1 (centres undefined)	Measles CPE 52
CCCCCCNc1nc(-c2ccc(OC)cc2)c(CCC(=O)O)s1	none (no result: CYP2C9 inh, CYP2C19 inhib, CYP2C19 act, CYP2C9 activ)
Cc1ccc(-c2noc(CSc3nnc(Cc4ccccc4)n3-c3ccc(Cl)cc3)n2)cc1	CYP2C9 inh 84, CYP2C19 inhib 84
COc1ccc(S(=O)(=O)N2CCCC2C(=O)Nn2cnnc2)cc1 (centres undefined)	none
CCCCN(C)C(=O)c1oc2ccc(S(=O)(=O)N3CCCCCC3)cc2c1C	CYP2C9 inh 56
Cc1cccc(Nc2nc(N)nc(CN3CCN(C)CC3)n2)c1	CYP2C9 inh 96
CCOC(=O)C1=C(C)OC(N)=C(C(=O)OCC)C1c1cccnc1 (centres undefined)	CYP2C9 inh 96, CYP2C19 inhib 92
O=C(COC(=O)c1cccnc1)c1ccc(Cl)cc1	CYP2C19 inhib 60
C/C(Cl)=C\Cn1c(N2CCCCCC2)nc2c1c(=O)n(C)c(=O)n2C	CYP2C9 inh 85
C=CCNC(=O)c1ccccc1NC(=O)Cc1ccccc1[N+](=O)[O-]	none (no result: CYP2C9 inh, CYP2C19 inhib, CYP2C19 act, CYP2C9 activ)
CCOC(=O)N1C=CC(C)=C[C@@H]2[C@@H](N3C(=O)c4ccccc4C3=O)C(=O)N21	none (no result: CYP2C9 inh, CYP2C19 inhib, CYP2C19 act, CYP2C9 activ)
Cc1nc(SCC(=O)c2ccccc2)c(C#N)c(-c2ccco2)c1C(=O)NCc1ccco1	CYP2C9 inh 79
O=C(COc1ccc(Cl)cc1)Nc1nc(-c2ccc(S(=O)(=O)N3CCOCC3)cc2)cs1	CYP2C9 inh 91.7, CYP2C19 inhib 57.9
Cc1cc(NC(=O)CS(=O)(=O)c2cn(Cc3cccc(F)c3)c3ccccc23)no1	CYP2C9 inh 71.5, CYP2C19 inhib 57.3
Cc1nn(-c2ccccc2)c2sc(C(=O)NC3CC3)cc12	CYP2C9 inh 51
Cc1ccc(NS(=O)(=O)c2cccc(C(=O)N/N=C/c3ccc4c(c3)OCCO4)c2)c(C)c1	none (no result: CYP2C9 inh, CYP2C19 inhib, CYP2C19 act, CYP2C9 activ)
CSc1ccccc1NC(=O)CN(c1cccc(C)c1)S(C)(=O)=O	CYP2C9 inh 53, CYP2C19 inhib 51
CCN(CC)S(=O)(=O)c1cccc(C(=O)NC(Cc2c[nH]c3ccccc23)c2nnc3n2CCC3)c1 (centres undefined)	none (no result: CYP2C9 inh, CYP2C19 inhib, CYP2C19 act, CYP2C9 activ)
Cc1cc(Cl)ccc1OC(C)C(=O)N1CCCN(C(=O)C(C)Oc2ccc(Cl)cc2C)CC1 (centres undefined)	none
COc1ccccc1OCC(=O)Nc1nc(-c2ccc(S(=O)(=O)N3CCOCC3)cc2)cs1	none (no result: CYP2C9 inh, CYP2C19 inhib, CYP2C19 act, CYP2C9 activ)
COCCCNC(=O)CN1CCN(Cc2ccc(Cl)cc2)C1=O	none
CCC(C)(C(=O)NC1CCCCC1)N(Cc1ccco1)C(=O)c1ccc2c(c1)OCO2 (centres undefined)	CYP2C9 inh 60, CYP2C19 inhib 83
C1CNCCOCCNCCN1	none
CCc1ccccc1NC(=O)Cn1nnc(-c2cccnc2)n1	CYP2C19 inhib 96.2
CCc1nnc(NS(=O)(=O)c2ccc(N/C=C\C(=O)c3ccc(C)cc3)cc2)s1	CYP2C9 inh 88
